# Test results as given in ChEMBL document CHEMBL1961873, “Compounds: GSK PKIS; Assays: Nanosyn kinase panel” (2012).
# Assays:
# [1] = target: RAF proto-oncogene serine/threonine-protein kinase (Homo sapiens) (UniProt P04049); conditions: at 1 µM;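 also: values are the mean percent inhibition of CRAF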
# [2] = target: T1, Interleukin-1 receptor-associated kinase 4 (Homo sapiens) (UniProt Q9NWZ3); conditions: at 0.1 µM
# T1 sequence (whole entry): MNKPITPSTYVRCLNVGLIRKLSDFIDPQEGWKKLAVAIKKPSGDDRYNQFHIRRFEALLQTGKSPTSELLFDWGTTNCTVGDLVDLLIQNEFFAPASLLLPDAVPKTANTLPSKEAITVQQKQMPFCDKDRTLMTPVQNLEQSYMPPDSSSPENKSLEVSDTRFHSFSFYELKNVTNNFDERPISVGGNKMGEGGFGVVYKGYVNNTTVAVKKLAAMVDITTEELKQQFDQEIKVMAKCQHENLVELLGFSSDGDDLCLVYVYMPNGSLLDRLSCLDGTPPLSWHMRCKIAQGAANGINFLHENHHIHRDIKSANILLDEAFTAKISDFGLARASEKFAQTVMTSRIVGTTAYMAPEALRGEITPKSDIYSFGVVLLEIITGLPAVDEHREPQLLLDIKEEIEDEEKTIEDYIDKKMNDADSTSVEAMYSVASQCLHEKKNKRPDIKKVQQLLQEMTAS
# [3] = target: T1, Interleukin-1 receptor-associated kinase 4 (Homo sapiens); conditions: at 1 µM
# [4] = target: Leucine-rich repeat serine/threonine-protein kinase 2 (Homo sapiens) (UniProt Q5S007); conditions: at 0.1 µM
# [5] = target: Leucine-rich repeat serine/threonine-protein kinase 2 (Homo sapiens) (UniProt Q5S007); conditions: at 1 µM
# [6] = system: Leucine-rich repeat serine/threonine-protein kinase 2 (Homo sapiens), Q5S007 [G2019S]; conditions: at 0.1 µM
# [7] = system: Leucine-rich repeat serine/threonine-protein kinase 2 (Homo sapiens), Q5S007 [G2019S]; conditions: at 1 µM
# RAF proto-oncogene serine/threonine-protein kinase (Homo sapiens), sequence (P04049 whole entry): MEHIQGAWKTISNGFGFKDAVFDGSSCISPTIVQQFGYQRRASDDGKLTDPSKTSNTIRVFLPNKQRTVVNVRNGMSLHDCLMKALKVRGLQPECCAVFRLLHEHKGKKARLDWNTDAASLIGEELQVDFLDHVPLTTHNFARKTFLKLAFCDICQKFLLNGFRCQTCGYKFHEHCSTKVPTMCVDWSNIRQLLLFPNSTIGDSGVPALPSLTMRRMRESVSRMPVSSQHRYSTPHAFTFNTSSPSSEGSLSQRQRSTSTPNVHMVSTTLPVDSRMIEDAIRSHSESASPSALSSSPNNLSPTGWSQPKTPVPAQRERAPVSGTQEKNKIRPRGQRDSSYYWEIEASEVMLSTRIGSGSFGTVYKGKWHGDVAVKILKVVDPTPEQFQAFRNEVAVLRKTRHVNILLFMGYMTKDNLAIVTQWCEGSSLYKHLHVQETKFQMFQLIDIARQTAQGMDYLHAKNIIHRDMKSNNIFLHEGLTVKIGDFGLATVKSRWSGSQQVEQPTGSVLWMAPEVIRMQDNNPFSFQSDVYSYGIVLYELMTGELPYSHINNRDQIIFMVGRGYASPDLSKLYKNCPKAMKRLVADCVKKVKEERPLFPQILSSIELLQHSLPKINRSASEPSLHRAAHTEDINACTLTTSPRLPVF
# Leucine-rich repeat serine/threonine-protein kinase 2 (Homo sapiens), Q5S007 [G2019S], sequence (Q5S007 whole entry G2019S): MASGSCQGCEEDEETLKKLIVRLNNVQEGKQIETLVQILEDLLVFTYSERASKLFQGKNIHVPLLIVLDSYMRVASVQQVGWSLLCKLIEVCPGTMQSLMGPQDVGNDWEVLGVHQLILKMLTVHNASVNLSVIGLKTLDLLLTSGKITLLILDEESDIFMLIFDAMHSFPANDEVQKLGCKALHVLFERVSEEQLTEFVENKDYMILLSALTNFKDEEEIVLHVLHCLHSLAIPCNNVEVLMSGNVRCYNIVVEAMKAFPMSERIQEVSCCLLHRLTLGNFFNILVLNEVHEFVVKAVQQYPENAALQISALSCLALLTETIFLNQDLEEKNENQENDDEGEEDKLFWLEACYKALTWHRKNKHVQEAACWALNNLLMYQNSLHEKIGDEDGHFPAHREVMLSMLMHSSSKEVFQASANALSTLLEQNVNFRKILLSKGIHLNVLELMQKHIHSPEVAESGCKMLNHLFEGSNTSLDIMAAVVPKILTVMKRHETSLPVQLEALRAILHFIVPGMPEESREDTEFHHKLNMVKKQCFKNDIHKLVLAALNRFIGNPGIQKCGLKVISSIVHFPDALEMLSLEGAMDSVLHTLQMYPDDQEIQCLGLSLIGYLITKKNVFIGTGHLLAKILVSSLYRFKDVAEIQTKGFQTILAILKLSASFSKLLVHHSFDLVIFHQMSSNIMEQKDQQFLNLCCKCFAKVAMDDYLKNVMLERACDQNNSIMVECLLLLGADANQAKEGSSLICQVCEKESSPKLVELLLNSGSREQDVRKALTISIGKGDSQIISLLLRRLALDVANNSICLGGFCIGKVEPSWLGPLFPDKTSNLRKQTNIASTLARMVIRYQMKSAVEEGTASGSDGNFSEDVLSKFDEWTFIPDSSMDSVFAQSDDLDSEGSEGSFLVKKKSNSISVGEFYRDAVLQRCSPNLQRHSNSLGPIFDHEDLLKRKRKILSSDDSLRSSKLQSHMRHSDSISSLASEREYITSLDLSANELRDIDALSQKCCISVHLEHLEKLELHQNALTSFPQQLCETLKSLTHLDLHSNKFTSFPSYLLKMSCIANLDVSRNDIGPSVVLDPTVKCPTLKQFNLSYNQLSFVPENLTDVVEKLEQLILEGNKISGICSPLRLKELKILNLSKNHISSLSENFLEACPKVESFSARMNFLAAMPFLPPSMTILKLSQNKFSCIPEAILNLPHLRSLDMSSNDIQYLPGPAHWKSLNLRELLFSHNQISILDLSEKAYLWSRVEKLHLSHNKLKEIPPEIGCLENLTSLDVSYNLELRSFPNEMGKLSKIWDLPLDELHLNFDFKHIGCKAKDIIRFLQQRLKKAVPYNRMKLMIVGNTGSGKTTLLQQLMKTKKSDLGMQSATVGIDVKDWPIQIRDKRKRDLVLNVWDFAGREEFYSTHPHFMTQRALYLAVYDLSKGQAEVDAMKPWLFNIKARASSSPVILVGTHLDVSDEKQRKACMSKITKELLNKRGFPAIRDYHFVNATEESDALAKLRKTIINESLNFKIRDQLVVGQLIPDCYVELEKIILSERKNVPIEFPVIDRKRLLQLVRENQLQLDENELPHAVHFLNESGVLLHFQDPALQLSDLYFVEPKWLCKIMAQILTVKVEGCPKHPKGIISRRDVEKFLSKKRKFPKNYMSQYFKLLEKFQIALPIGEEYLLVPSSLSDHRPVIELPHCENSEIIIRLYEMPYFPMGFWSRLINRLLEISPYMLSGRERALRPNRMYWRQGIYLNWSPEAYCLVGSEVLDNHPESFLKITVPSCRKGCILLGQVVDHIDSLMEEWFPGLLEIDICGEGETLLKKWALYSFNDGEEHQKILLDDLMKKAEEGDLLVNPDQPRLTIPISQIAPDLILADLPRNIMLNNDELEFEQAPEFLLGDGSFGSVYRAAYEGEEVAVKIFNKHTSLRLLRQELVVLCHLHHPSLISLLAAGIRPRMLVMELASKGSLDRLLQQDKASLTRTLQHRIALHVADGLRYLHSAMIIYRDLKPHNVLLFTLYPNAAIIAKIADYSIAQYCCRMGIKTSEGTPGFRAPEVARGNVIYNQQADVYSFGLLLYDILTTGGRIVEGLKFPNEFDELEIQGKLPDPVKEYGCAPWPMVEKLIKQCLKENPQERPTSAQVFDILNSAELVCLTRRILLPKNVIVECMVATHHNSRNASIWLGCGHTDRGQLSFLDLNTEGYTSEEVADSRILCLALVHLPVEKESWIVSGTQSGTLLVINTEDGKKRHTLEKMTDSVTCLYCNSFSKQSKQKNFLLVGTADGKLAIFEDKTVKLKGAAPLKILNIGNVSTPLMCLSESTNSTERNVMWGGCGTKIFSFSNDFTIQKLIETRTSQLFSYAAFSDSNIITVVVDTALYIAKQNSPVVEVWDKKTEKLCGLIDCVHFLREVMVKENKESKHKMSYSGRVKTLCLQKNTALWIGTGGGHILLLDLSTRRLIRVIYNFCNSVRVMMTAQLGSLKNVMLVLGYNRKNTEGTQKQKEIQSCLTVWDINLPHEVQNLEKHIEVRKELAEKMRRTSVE
# Leucine-rich repeat serine/threonine-protein kinase 2 (Homo sapiens), sequence (Q5S007 whole entry): as the sequence (Q5S007 whole entry G2019S) above, with S2019G counted along it
structure (smiles),measurement,setting,value
CC(=O)Nc1cccc(C#Cc2cncnc2Nc2ccc(OCc3cccc(F)c3)c(Cl)c2)n1,inhibition,[1],-2.95%
same,inhibition,[2],-0.61%
same,inhibition,[3],-0.89%
same,inhibition,[4],3.07%
same,inhibition,[5],4.78%
same,inhibition,[6],2.03%
same,inhibition,[7],5%
Cc1ccc(NC(=O)c2ccnc(N3CCCC3)c2)cc1-c1ccc(C(=O)NCC2CC2)cc1,inhibition,[1],-6.49%
same,inhibition,[2],-0.18%
same,inhibition,[3],2.34%
same,inhibition,[4],1.63%
same,inhibition,[5],6.13%
same,inhibition,[6],4.42%
same,inhibition,[7],7.81%
[O-][S+]1CCN(Cc2ccc(-c3ccc4ncnc(Nc5ccc(OCc6ccccc6)c(F)c5)c4c3)o2)CC1,inhibition,[1],-3.42%
same,inhibition,[2],3.06%
same,inhibition,[3],1.06%
same,inhibition,[4],2.89%
same,inhibition,[5],2.77%
same,inhibition,[6],2.32%
same,inhibition,[7],8.38%
O=C1NC(=O)C(c2ccccc2Cl)=C1Nc1cccc(O)c1,inhibition,[1],-0.43%
same,inhibition,[2],-2%
same,inhibition,[3],1.87%
same,inhibition,[4],4.27%
same,inhibition,[5],13.2%
same,inhibition,[6],3.28%
same,inhibition,[7],14.6%
CS(=O)(=O)CCNCc1ccc(-c2ccc3ncnc(Nc4ccc(OCc5ccccc5)c(Cl)c4)c3c2)o1,inhibition,[1],-1.69%
same,inhibition,[2],0.4%
same,inhibition,[3],0.86%
same,inhibition,[4],2.66%
same,inhibition,[5],7.97%
same,inhibition,[6],4.51%
same,inhibition,[7],7.5%
Nc1nc(-c2ccc3c(c2)C(=Cc2cc(Br)c(O)c(Br)c2)C(=O)N3)cs1,inhibition,[1],26.7%
same,inhibition,[2],3.08%
same,inhibition,[3],-0.15%
same,inhibition,[4],0.74%
same,inhibition,[5],14.2%
same,inhibition,[6],10.3%
same,inhibition,[7],43.5%
O=C1Nc2ccc(C(=O)c3ccco3)cc2C1=Cc1cc(Cl)c(O)c(Cl)c1,inhibition,[1],48.6%
same,inhibition,[2],3.84%
same,inhibition,[3],5.2%
same,inhibition,[4],22.8%
same,inhibition,[5],24%
same,inhibition,[6],61.1%
same,inhibition,[7],63.9%
CC1=C(C(=O)Nc2ccc3[nH]ncc3c2)C(c2ccc(Cl)c(Cl)c2)CC(=O)N1 (configuration not stated),inhibition,[1],2.44%
same,inhibition,[2],-3.53%
same,inhibition,[3],0.93%
same,inhibition,[4],2.44%
same,inhibition,[5],4.77%
same,inhibition,[6],0.95%
same,inhibition,[7],8.99%
CCn1c(-c2nonc2N)nc2c(N3CCCC3)nccc21,inhibition,[1],-1.43%
same,inhibition,[2],1.9%
same,inhibition,[3],-0.28%
same,inhibition,[4],-2.19%
same,inhibition,[5],2.91%
same,inhibition,[6],0.77%
same,inhibition,[7],1.57%
NCc1ccc(-c2nc(-c3ccc(Cl)c(O)c3)c(-c3ccncc3)[nH]2)cc1,inhibition,[1],76.6%
same,inhibition,[2],3%
same,inhibition,[3],0.37%
same,inhibition,[4],1.04%
same,inhibition,[5],1.56%
same,inhibition,[6],1.02%
same,inhibition,[7],4.61%
COc1cc2ncn(-c3cc(O[C@H](C)c4ccccc4Cl)c(C(N)=O)s3)c2cc1OC,inhibition,[1],2.16%
same,inhibition,[2],-1.67%
same,inhibition,[3],3.82%
same,inhibition,[4],5.85%
same,inhibition,[5],21.6%
same,inhibition,[6],12.1%
same,inhibition,[7],51.9%
CCCN1CCC(Oc2cc(Nc3nc(Nc4cccc(F)c4C(N)=O)c4cc[nH]c4n3)c(OC)cc2Cl)CC1,inhibition,[1],5.41%
same,inhibition,[2],-2.83%
same,inhibition,[3],2.25%
same,inhibition,[4],11.5%
same,inhibition,[5],19.6%
same,inhibition,[6],12.8%
same,inhibition,[7],55.9%
COc1ccc(-c2ccncc2)cc1C(N)=O,inhibition,[1],-2.86%
same,inhibition,[2],1.8%
same,inhibition,[3],2.34%
same,inhibition,[4],2.67%
same,inhibition,[5],5.73%
same,inhibition,[6],4.45%
same,inhibition,[7],9.13%
CNC(=O)c1cncc(/C=C/c2c(Cl)cccc2Cl)c1,inhibition,[1],0.92%
same,inhibition,[2],1.25%
same,inhibition,[3],2.37%
same,inhibition,[4],0.98%
same,inhibition,[5],7.19%
same,inhibition,[6],5.24%
same,inhibition,[7],14.7%
Cc1cc(O)cc(C)c1/C=C/c1cncc(-c2nn[nH]n2)c1,inhibition,[1],60.8%
same,inhibition,[2],1.46%
same,inhibition,[3],2.18%
same,inhibition,[4],1.54%
same,inhibition,[5],10.4%
same,inhibition,[6],6.18%
same,inhibition,[7],35.4%
COc1cc2ncn(-c3cc(O[C@@H](C)c4ccccc4Cl)c(C(N)=O)s3)c2cc1OC,inhibition,[1],4.09%
same,inhibition,[2],1.23%
same,inhibition,[3],2.08%
same,inhibition,[4],10.9%
same,inhibition,[5],50%
same,inhibition,[6],24%
same,inhibition,[7],64%
